# Compound activity from PubChem.
# Bcl-xL primary: Bcl-xL (human) inhibition; Q07817; GST-Bcl-xL / FITC-Bim BH3 peptide fluorescence polarization; inhibition, % at 10.9 µM; actives 0.7% (n = 320,000);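 active means inhibition above the mean of all tested compounds plus 3 SD, cutoff set per campaign, cut at about 30% in these data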;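 further: 0% = DMSO wells and 100% = unlabeled Bim-BH3 peptide competitor; inhibitors lower millipolarization by displacing the labeled peptide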
# GLD-1 TGE inh: GLD-1-TGE RNA interaction inhibition (C. elegans); Q17339; purified GLD-1 + fluorescein TGE RNA, fluorescence polarization; inhibition, % at 5.96 µM; actives 0.44% (n = 320,000); AID 2280;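 active means percent inhibition above a per-plate cutoff, the plate mean of test compounds plus 3 SD, cut at about 30% in these data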;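 further: 0% = DMSO wells with GLD-1 and probe and 100% = wells lacking GLD-1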
# Target sequence (Q17339 whole entry, looked up): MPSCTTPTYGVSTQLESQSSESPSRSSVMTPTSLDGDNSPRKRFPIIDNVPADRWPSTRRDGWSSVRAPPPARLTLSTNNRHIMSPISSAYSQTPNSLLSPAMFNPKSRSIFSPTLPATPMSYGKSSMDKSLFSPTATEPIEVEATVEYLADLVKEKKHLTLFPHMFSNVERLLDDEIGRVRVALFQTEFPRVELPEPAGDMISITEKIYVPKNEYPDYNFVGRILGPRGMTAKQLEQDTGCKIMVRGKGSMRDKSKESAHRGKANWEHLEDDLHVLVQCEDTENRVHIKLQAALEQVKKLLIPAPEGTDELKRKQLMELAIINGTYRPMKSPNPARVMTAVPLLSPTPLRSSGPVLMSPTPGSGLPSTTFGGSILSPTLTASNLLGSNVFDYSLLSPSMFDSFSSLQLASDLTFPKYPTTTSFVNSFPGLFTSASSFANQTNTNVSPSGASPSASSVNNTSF
# MCL1 BIM primary: MCL1-BIM-BH3 interaction inhibition (human); Q07820; GST-MCL1 / FITC-Bim-BH3 fluorescence polarization; inhibition, % at 10.9 µM; actives 0.68% (n = 320,000);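 active means inhibition above the mean inhibition of all tested compounds plus 3 SD, set per campaign, cut at about 40% in these data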;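 further: 0% = DMSO wells and 100% = unlabeled Bim-BH3 peptide control; higher means more loss of mP so more displacement of Bim peptide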
# MEX-5 binding: C. elegans MEX-5 TCR-2 RNA binding activity; AID 1832; actives 0.38% (n = 300,000); MEX-5/FITC-TCR2 RNA binding, fluorescence polarization; active compounds read low; Q9XUB2; activity score (negative = inhibition of binding), % at 10 µM;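 active means inhibition past about -25% in most replicates, and total fluorescence under double the plate's negative control median, limit read from the data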;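 further: 0% = DMSO and -100% = 5 µM competing unlabeled TCR2 RNA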
# EBV gp42 block: EBV gp42 inhibition; Fluorescence polarization binding assay, mP read-out; inhibition, % (tested at 21.74 µM); actives 0.42% (n = 220,000); in the data active means inhibition above about 50%
# BCLXL inh confirm: Bcl-xL (human) inhibition, MCL1 counter-screen confirmation; shares compounds with MCL1 BIM primary; GST-Bcl-xL / FITC-Bim BH3 peptide FP binding; inhibition, % at 10.9 µM; actives 54% (n = 1,700);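 active means inhibition above a cutoff equal to the mean inhibition of all tested compounds plus 3 SD, cut at about 30% in these data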;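 further: 0% = DMSO wells and 100% = unlabeled Bim BH3 control peptide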
# MCL1 BIM confirm: MCL1-BIM-BH3 interaction inhibition, confirmation. shares compounds with MCL1 BIM primary. GST-MCL1 / FITC-Bim-BH3 fluorescence polarization. inhibition, % at 10.9 µM. actives 61% (n = 1,700);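 active means inhibition above the average of all tested compounds plus 3 SD, cut at about 40% in these data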;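 further: 0% = DMSO wells and 100% = unlabeled Bim-BH3 control peptide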
# GLD-1 TGE cf: GLD-1 TGE RNA interaction inhibition, confirmation | shares compounds with GLD-1 TGE inh | GLD-1/FL-TGE RNA fluorescence polarization, biochemical | inhibition, % at 5.96 µM | actives 10% (n = 550);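 active means average inhibition across triplicates above the hit cutoff set in the primary screen, cut at about 32% in these data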;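 further: 0% = GLD-1 with RNA probe and DMSO and 100% = wells lacking GLD-1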
# Starred values were filed as active, the others as inactive; x = no result shown; + = active, no number. The list is not random: actives were taken first. Their share in the collection is about 1.3%.
SMILES,Bcl-xL primary,GLD-1 TGE inh,MCL1 BIM primary,MEX-5 binding,EBV gp42 block,GLD-1 TGE cf,others
CCOC(=O)c1ccc(NC(=O)CN(c2ccc(C)cc2)S(=O)(=O)c2c(C)n[nH]c2C)cc1,92*,74*,106*,2,16,0,BCLXL inh confirm=6;MCL1 BIM confirm=8
C#CCOC(=O)C[N+](C)(C)CC#Cc1ccccc1,-3,-1,-9,-1,1,x,
O=C(OCCN1CCCCC1)c1c[nH]c2ccccc12,10,32*,3,x,x,-4,
COc1cc(-c2nnc(SCc3cc(=O)oc4cc(O)c(O)cc34)o2)cc(OC)c1OC,6,-4,62*,-3,30,x,BCLXL inh confirm=14;MCL1 BIM confirm=61*
Cc1ccccc1OC(C)C(=O)Nc1ccc2c(c1)OCCO2 (centres undefined),-1,-2,-3,-1,x,x,
CC(C)CC1NC(=O)N(Cc2cc(=O)n3ccsc3n2)C1=O (centres undefined),7,1,-2,1,-2,x,
CCOC(=O)c1c(-c2ccccc2)oc2cc(CN(C)C)c(O)c(CN(C)C)c12,35*,37*,49*,-2,x,7,
O=C(O)c1ccc(S(=O)(=O)c2ccc(Sc3ccc(C(=O)O)c(C(=O)O)c3)cc2)cc1,9,-7,8,-1,5,x,
O=C(Nc1ccc2nc(-c3ccco3)c(-c3ccco3)nc2c1)N1CCCCCC1,105*,41*,118*,-11,78*,27,
CC(C)[C@H](NC(=O)C1CC(=O)N(c2ccc3c(c2)OCO3)C1)C(=O)NC1CCCC1 (some centres undefined),55*,43*,54*,-17,x,20,BCLXL inh confirm=37*;MCL1 BIM confirm=65*
CCOC(=O)c1sc(=S)n(C)c1NC(=O)c1ccccc1C,7,2,5,1,-28,x,
Cc1ccc(/C=C2/NC(=O)N(Cc3ccccc3)C2=O)s1,-24,-52,-84,-20,-64,x,
Cc1nc(C)n(C(C)CC(=O)O)n1 (centres undefined),4,4,3,-3,-26,x,
CC(C)OC(=O)c1sc2nc(-c3ccccc3)ccc2c1N,5,3,6,-2,-18,x,
O=C(N/N=C/c1cc(Br)c(Br)o1)c1cccnc1,94*,40*,126*,-12,-9,3,BCLXL inh confirm=34*;MCL1 BIM confirm=44*
Cc1ccc(C(=O)NNC(=O)c2ccc(NS(=O)(=O)c3cccs3)cc2)o1,61*,46*,+,x,x,-5,BCLXL inh confirm=-1;MCL1 BIM confirm=-3
COc1ccccc1NC(=O)N1CCc2[nH]c3ccc(F)cc3c2C1,52*,51*,50*,-2,8,x,BCLXL inh confirm=14;MCL1 BIM confirm=20
Cc1cc(C(=O)N/N=C/c2c(CO)cnc(C)c2O)c2ccccc2n1,9,-5,12,-4,x,x,
CC1=NOC(=O)/C1=C/c1ccc(-c2ccc(Cl)cc2)o1,-3,-8,-2,x,-5,x,
COc1cc(Cl)ccc1OCc1cc(C(=O)N2CCCCCCC2)no1,3,-7,84*,x,x,x,BCLXL inh confirm=5;MCL1 BIM confirm=8
COc1ccc(N2CCCC2)c(NC(=O)c2ccc(Br)o2)c1,48*,38*,56*,-6,x,41*,BCLXL inh confirm=22;MCL1 BIM confirm=16
O=C1C=C(Nc2cccc3cccnc23)c2ccccc2C1=O,55*,34*,59*,-31*,x,-4,BCLXL inh confirm=45*;MCL1 BIM confirm=46*
COc1cc(C)ccc1OCc1cc(C(=O)N2CCCCCC2)no1,x,x,x,0,x,x,
O=C(NC(=S)N(CCO)Cc1ccccc1)c1ccc(S(=O)(=O)N2CCCC2)cc1,10,1,9,0,-9,x,
CN(C(=O)c1ccc(NC(=O)Cc2ccc([N+](=O)[O-])cc2)cc1)C1CC1,x,5,x,x,x,x,
O=C1C2C3C=CC(C4CC34)C2C(=O)N1/N=C/c1ccc(-c2ccc(Cl)cc2[N+](=O)[O-])o1 (centres undefined),16,15,18,2,10,x,
